Among the data in PubChem BioAssay AID488975 (Johns Hopkins Ion Channel Center, 2010) are B-score values, retold here.

Structures are written as SMILES. Hit rate of the full screen: of about 310,000 compounds, about 2,600 (0.84%) were called active.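 The calls were made as follows: active = B-score over 3 SD under the library average, and starting fluorescence ratio not unusually high; inactive = the rest.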 Many of the other results were omitted from the sample, so actives are more common in it than they were.

For the assay, the target named is High affinity choline transporter 1 (Homo sapiens) (UniProt Q9GZV3). As to the kind of experiment: inhibits the human high affinity choline transporter (AID 488975).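 As to B-score: choline stimulus applied at its EC90 after an EC20 pre-addition; B-score computed on integrated fluorescence ratio after choline addition.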 The following applies: CHT-expressing cells, membrane potential dye, choline response, at 10 µM; stronger effect = lower value.
Chain of High affinity choline transporter 1 (Homo sapiens) (Q9GZV3 whole entry, looked up): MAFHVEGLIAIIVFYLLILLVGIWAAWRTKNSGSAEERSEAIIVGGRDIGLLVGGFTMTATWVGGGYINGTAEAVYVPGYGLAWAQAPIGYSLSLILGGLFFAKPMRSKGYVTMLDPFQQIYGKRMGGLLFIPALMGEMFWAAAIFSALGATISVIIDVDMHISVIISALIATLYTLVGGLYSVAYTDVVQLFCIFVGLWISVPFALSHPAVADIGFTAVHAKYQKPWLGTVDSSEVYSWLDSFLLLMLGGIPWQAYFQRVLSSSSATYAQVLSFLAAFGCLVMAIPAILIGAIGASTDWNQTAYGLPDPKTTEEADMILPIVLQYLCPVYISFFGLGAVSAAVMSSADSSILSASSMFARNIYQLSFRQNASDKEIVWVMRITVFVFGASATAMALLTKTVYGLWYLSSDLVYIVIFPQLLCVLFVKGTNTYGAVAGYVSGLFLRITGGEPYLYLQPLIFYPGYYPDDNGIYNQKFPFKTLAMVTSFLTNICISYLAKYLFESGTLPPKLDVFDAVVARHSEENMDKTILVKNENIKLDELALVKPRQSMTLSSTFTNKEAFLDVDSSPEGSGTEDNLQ
Take `CCN(CC(=O)Nc1cc(Cl)ccc1C)C(=O)CSCc1ccc(C)cc1`: the B-score result was “inactive”.
Consider `CCCCn1c(=O)c(C(C)=O)c(O)c2ccccc21`, for which the B-score result is “inactive”.
To `Cc1ccc2c(C)c(C(=O)N3CCC(N4CCC(C(=O)NC5CC5)CC4)CC3)oc2c1` belongs -8.96 (active); to `CCN(CC)c1ccc(/C=N/Nc2nc(C)cc(C)n2)c(O)c1`, “inactive”.
With `COc1ccc(C2=NOC(Cn3nc(C(=O)NCc4ccc5c(c4)OCO5)cc3-c3ccccc3)C2)cc1` (configuration not stated), the B-score entry is “inactive”.
With `CC(Oc1cccc(Cl)c1)C(=O)Nc1ccc(S(=O)(=O)Nc2ncccn2)cc1` (configuration not stated), the B-score result was “inactive”.
Take `CC(C)n1c(=O)[nH]c2cc(C(=O)Nc3ccccc3)ccc21`: the B-score entry is “inactive”.
To `CCn1c(SCCC(C)C)nnc1-c1c[nH]c2ccccc12` belongs -5.53 (active); to `Cc1ccc(S(=O)(=O)CCC(=O)Nc2nnc(CC(C)C)s2)cc1`, “inactive”; to `CN1CCN(CCCNC(=O)c2ccc(/C=C3\Oc4ccccc4N(Cc4ccc(Cl)cc4)C3=O)cc2)CC1`, -7.25 (active).
As to `Cc1ccc(Cc2nnc(SCC(=O)Nc3ccccc3C)[nH]c2=O)cc1`, the B-score entry was “inactive”.
To `O=C(C1CCN(S(=O)(=O)c2ccc(Br)s2)CC1)N1CCN(C2CCCCC2)CC1` belongs “inactive”; to `COc1cccc(-c2nn(-c3ccccc3)cc2/C=C(\C#N)C(=O)NCCCn2ccnc2)c1`, -6.63 (active); to `COc1ccc(NC(=O)CN(C)C(=O)Cc2coc3cc(C)c(C)cc23)cc1`, “inactive”.
For `CCOc1ccc(C(=O)Nc2ccc(S(=O)(=O)Nc3cc(C)on3)cc2)cc1` the value was “inactive”.
For `CC(Oc1ccc(Br)cc1)C(=O)NCC(c1ccco1)N1CCCCC1` (configuration not stated) the value was “inactive”; for `Cc1cc(OC(C)C(=O)Nc2ccc(S(=O)(=O)Nc3onc(C)c3C)cc2)cc(C)c1Cl` (configuration not stated), -4.96 (active); for `CCCn1c(=S)[nH]c2ccc(C(F)(F)F)cc21`, “inactive”.
For `CC1CCN(c2ccc(C(=O)Nc3nnc(C4CC4)s3)cc2[N+](=O)[O-])CC1`, the B-score result was “inactive”.
In the case of `Cc1cc(C)c(S(=O)(=O)N2CCCC2CNC(=O)c2ccc3c(c2)OCO3)c(C)c1` (configuration not stated), the B-score result was “inactive”.
For `O=C(Nc1ccn(Cc2ccccc2)n1)c1n[nH]c([N+](=O)[O-])c1Cl` the value was -5.17 (active); for `COc1ccc(C2=NN(C(=O)CSc3nc(=O)n4ccc(C)cc4n3)C(c3ccc(C)cc3)C2)cc1` (configuration not stated), “inactive”.
For `CCN(CC(=O)Nc1cccc(S(=O)(=O)N2CCCCC2)c1)Cc1ccccc1` the value was “inactive”; for `CCc1nccn1S(=O)(=O)c1cccc([N+](=O)[O-])c1`, “inactive”.
To `O=C(COc1ccccc1Cl)Nc1ccccc1C(=O)NC1CC1` belongs “inactive”; to `CC(C)C(=O)Nc1cccc(NC(=S)NC(=O)C(c2ccccc2)c2ccccc2)c1`, “inactive”.
For the compound `COc1ccc(/C=C2\SC(=S)N(CCCC(=O)NC3CCCC3)C2=O)cc1OC`, the B-score result was “inactive”.
To `FC(F)(F)c1ccc2c3n(nc2c1)CCN=C3c1ccc(Cl)cc1` belongs “inactive”.
For `O=C(CN1CCOCC1)Nc1cccc([N+](=O)[O-])c1` the value was “inactive”.
Turning to `CN(CC(=O)NCc1ccc(Cl)cc1)S(=O)(=O)c1cccs1`, the B-score entry is “inactive”.
With `NC(=O)NCCCC(=O)O`, the B-score entry is “inactive”.
To `CCCCn1c(N)c(N(CCC(C)C)C(=O)CC2OC(=O)c3ccccc32)c(=O)[nH]c1=O` (configuration not stated) belongs “inactive”; to `CCS(=O)(=O)C1=NSC2=NC(=O)/C(=C\c3cc(C)n(-c4cccc(OC)c4)c3C)C(=N)N21`, “inactive”.
Regarding `Oc1ccccc1N1CCN(c2ncnc3sc(-c4ccccc4)cc23)CC1`, the B-score entry was “inactive”.
To `COc1ccc(S(=O)(=O)N2CCCCC2)cc1NC(=O)c1cc([N+](=O)[O-])ccc1N1CCOCC1` belongs “inactive”.
For `CNCC(O)c1ccc(O)c(O)c1` (configuration not stated) the value was -5.02 (active); for `CSc1nnc(NC(=O)c2nc(S(=O)(=O)Cc3ccc(C)cc3)ncc2Cl)s1`, “inactive”; for `CN(C)c1ccc(C2N(C)C(=O)c3ccccc3N2C)cc1` (configuration not stated), “inactive”.
For `COc1ccc(N2CCN(S(=O)(=O)c3cc4c5c(c3)C(C)C(=O)N5CCC4)CC2)cc1` (configuration not stated) the value was “inactive”; for `O=C(NNC(=S)NCc1ccco1)C(c1ccccc1)c1ccccc1`, “inactive”; for `CN(c1ccccc1)S(=O)(=O)c1ccc(Cl)c(C(=O)OCC(=O)NCc2ccco2)c1`, “inactive”.
Turning to `Cc1ccc2nc(SCC(=O)Nc3cccc4ccccc34)nc(=O)n2c1`, the B-score result is “inactive”.
On to `O=C(Nc1ccc(F)c([N+](=O)[O-])c1)C1CCCO1` (configuration not stated), for which the B-score entry is “inactive”.
To `Cc1sc2ncnc(N3CCC(C(=O)Nc4nc5ccc(Cl)cc5s4)CC3)c2c1C` belongs “inactive”.
Take `O=C(Nn1c(SCc2ccc([N+](=O)[O-])cc2)nc2ccccc2c1=O)c1ccc(F)cc1`: the B-score entry was “inactive”.
For `Nc1nc(NCC(=O)O)nc(N2CCCCCC2)c1[N+](=O)[O-]` the value was “inactive”; for `Cc1cc(C)n(-c2nc(SCC(=O)N3CCCC3)c3c4c(sc3n2)CCCC4)n1`, “inactive”.
To `O=C(/C=C/c1cn(-c2ccccc2)nc1-c1ccc2c(c1)OCCO2)NCCCN1CCOCC1` belongs -5.76 (active); to `COc1ccc(C(CNC(=O)c2cccc(S(=O)(=O)Nc3ccccc3Cl)c2)N2CCOCC2)cc1` (configuration not stated), “inactive”; to `CCOCCCN(C)C1CCN(C(=O)c2oc3ccccc3c2NC(=O)COc2cccc(C)c2)CC1`, -6.44 (active).
For `O=C(NCc1ccccn1)Nc1ccc(F)cc1` the value was “inactive”; for `O=S(=O)(Nc1ccccn1)c1cccc(S(=O)(=O)c2ccc(Cl)cc2)c1`, “inactive”; for `CC1CC(C)(C)CC2(C1)NC(=O)N(CC(=O)Nc1nccs1)C2=O` (configuration not stated), “inactive”.
Turning to `Nc1cc(N2CCCCCC2)c2nonc2c1[N+](=O)[O-]`, the B-score was -7.12 (active).
Turning to `CC(C)OC(=O)Cn1nc(C(F)(F)F)c2c1CCCC2`, the B-score entry was “inactive”.
For `Cc1ccc2nc(NC(=O)CSc3nc(=O)n(CCCN(C)C)c4c3CCC4)sc2c1` the value was “inactive”; for `Cc1sc2ncnc(N3CCC(C(=O)NNC(=O)c4ccc(F)cc4)CC3)c2c1C`, “inactive”.
For `COc1ccc(C(C#N)(CC(=O)O)c2cnccn2)cc1OC` (configuration not stated) the value was “inactive”; for `CC(=O)c1ccc(Oc2cc(C)nc(-n3nc(C)cc3C)n2)cc1`, -5.97 (active); for `Cc1cc(S(=O)(=O)Nc2ccc(C(=O)NCC(c3ccco3)N3CCCC3)cc2)ccc1F` (configuration not stated), “inactive”.
`N#CCCN(CCC#N)c1nnc(-c2ccccc2)s1`: the B-score entry is “inactive”.
For `Cc1nn(C)c(C)c1NS(=O)(=O)c1ccc(OC(F)(F)F)cc1` the value was “inactive”; for `Cc1ccc(S(=O)(=O)N2CCOCC2)cc1C(=O)Nc1ccccc1N1CCCC1`, “inactive”.
To `O=C(O)c1ccc(N/N=C/c2cn(-c3ccccc3)nc2-c2cccs2)cc1` belongs -5.81 (active).
To `COc1ccc(NC(=O)CN2C(=O)CSc3ccc(S(=O)(=O)N4CCC(C)CC4)cc32)cc1` belongs “inactive”; to `O=C1N[C@@H](Cc2ccccc2)C(=O)N2[C@H]1C[C@]1(Br)c3ccccc3N(S(=O)(=O)c3ccccc3)[C@H]21`, “inactive”; to `O=C(Cc1ccc(S(=O)(=O)N2CCOCC2)s1)NCCOc1ccccc1F`, “inactive”.
